The values below come from PubChem BioAssay (NCI).

About 83,000 compounds went through this panel and 20% of them were active in at least one assay; those are over-represented in the sample as a whole.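 96-well plates, one dose, 48 hours. Percent growth reported; active if below 10.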 Activity calls are given as the source filed them.

The test system of the test is NCI/ADR-RES ovarian. The experiment in a line: NCI-60 one-dose screen, 48 h (100 = growth as untreated, 0 = no growth, -100 = all killed). To be noted: 10 µM unless noted.
With `Nc1cc2nc3ccccc3sc-2cc1=O`, the growth is 81.1% (inactive).

Take `C#Cc1nc(Nc2cc(C)[nH]n2)c2ccccc2n1`: the growth was 9.77% (active).

On to `CCOC(=O)c1nc(Nc2cc(C)[nH]n2)c2ccccc2n1`, for which the growth was 114% (inactive).

With `O=C(/C=C/c1ccc(Cl)cc1)/C=C/c1cc2ccccc2[nH]c1=O`, the growth is 86% (inactive).

As to `CCOC(=O)c1ccc2c(c1)nc(/C=C/c1ccc(Cl)cc1)n2-c1cc(C(C)(C)C)[nH]n1`, the growth is 68% (inactive).

Regarding `CC(=O)OCC(=O)C1CCC=CC1OC(C)=O` (stereo unspecified), the growth is 100% (inactive).

`COc1cc(C2CC(=O)c3c(C)nn(-c4nc5ccccc5[nH]4)c3C2)cc(OC)c1OC` (stereo unspecified): the growth was 64.9% (inactive).

For the compound `CC1(C)OCC2OC3(C(=O)O)OC(C)(C)OC3C2O1` (stereo unspecified), the growth is 107% (inactive).

Consider `COc1ccc(C(=O)c2sc3nc(-c4ccccc4OC)ccc3c2N)cc1OC`, for which the growth is 33.1% (inactive).

For the compound `COc1ccc(C(=O)c2sc3nc4c(cc3c2N)CCCC4)cc1OC`, the growth was 19.7% (inactive).

Regarding `Cc1ccc2c(NCCCN(C)C)c3c(C)nn(C)c3nc2c1`, the growth was 45.3% (inactive).

As for `Cc1ccc(NC(=O)c2sc3nc4c(cc3c2N)C(=O)CCC4)cc1C`, the growth was 10.9% (inactive).

On to `COc1c(C2CC(=O)Nc3c2cnn3Cc2ccco2)cc2c(c1OC)OCO2` (stereo unspecified), for which the growth is 4.88% (active).

As for `Cc1ccn2c(-c3csc(Nc4cccc(O)c4)n3)c(C)nc2c1`, the growth is 14.4% (inactive).

Turning to `NC(CC(=O)O)C(=O)OCc1ccccc1` (stereo unspecified), the growth was 101% (inactive).

As for `O=C1Nc2ccc(Br)cc2C12CC(c1ccccc1)=NN2` (stereo unspecified), the growth was 40.8% (inactive).

With `Cc1cc(Nc2nc(N3CCNCC3)nc3ccccc23)n[nH]1`, the growth is 107% (inactive).

Consider `CCc1ccccc1NC(=O)c1sc2nc3c(cc2c1N)C(=O)CCC3`, for which the growth is 5.24% (active).

`CCOC(=O)N1CCN(c2nc(Nc3cc(C)[nH]n3)c3ccccc3n2)CC1`: the growth is 55.4% (inactive).

Consider `CN1CCCCC1CCN1c2ccccc2Sc2ccc(Cl)cc21` (stereo unspecified), for which the growth was 72.9% (inactive).

As for `COc1c(Cl)cc(Cl)cc1Cl`, the growth was 112% (inactive).

In the case of `Cc1cc(Nc2nc(N3CCOCC3)nc3ccccc23)n[nH]1`, the growth is 86.3% (inactive).

Consider `COc1ccc(C2CC(=O)Nc3c2c(C)nn3-c2nc3ccccc3[nH]2)cc1` (stereo unspecified), for which the growth is 96.3% (inactive).

`COc1cc(-c2cc(-c3nc4ccc(Cl)cc4[nH]3)[nH]n2)cc(OC)c1OC`: the growth was 20% (inactive).

With `Cc1noc(C)c1-c1cc(O)cc(C(O)c2ccccc2)c1` (stereo unspecified), the growth was 59.2% (inactive).

On to `COc1ccc(-c2nc(Nc3cc(C)[nH]n3)c3ccccc3n2)cc1`, for which the growth is 74.3% (inactive).

Take `Cc1cc(Nc2nc(-c3cccnc3)nc3ccccc23)n[nH]1`: the growth was 69.3% (inactive).

Regarding `CC#Cc1nc2ccccc2c(=O)[nH]1`, the growth was 55% (inactive).

For `O=C(Nc1ccc(F)cc1)Nc1ccc(CCO)cc1`, the growth is 108% (inactive).

Take `CCCCNC(=O)NS(=O)(=O)c1ccc(N2N=C(c3cc(C)ccc3C)CC2c2cc(OC)c(OC)c(OC)c2)cc1` (stereo unspecified): the growth was 30.3% (inactive).

Turning to `NCc1cn2cc(Cl)sc2n1`, the growth was 111% (inactive).

Regarding `CCCCCCCCCCCCN1CCCC(C)C1` (stereo unspecified), the growth was 88.2% (inactive).

Consider `O=c1c2cccc3c(Nc4ccccn4)ccc(c32)c2nc3ccccc3n12`, for which the growth was 74.6% (inactive).

Regarding `Cc1ccc(S(=O)(=O)N(CCc2ccc(Cl)cc2)S(=O)(=O)c2ccc(C)cc2)cc1`, the growth was 87.9% (inactive).

In the case of `O=C(N/N=C/c1ccc(O)cc1O)c1cccnc1`, the growth was 19.1% (inactive).

Turning to `COc1ccc(-c2c(C)noc2-c2ccc(O)cc2O)cc1`, the growth is 94.6% (inactive).
